Test results as given in PubChem BioAssay (Tox21).
Inconclusive results are not listed. Where a call stands in place of a potency, no number is given. Active and inactive are the calls of the source. Calls follow the shape of the full dose curve.

Target: Acetylcholinesterase (Homo sapiens) (UniProt P22303)
Test: Acetylcholinesterase (AChE) small molecule antagonists: colormetric cell-based qHTS assay (AID 1347395); also: nearly all actives have a fitted effect of over 30% in size
Details: SH-SY5Y cells AChE activity, colorimetric (Ellman); series mostly up to 115 µM
In short: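 Quantitative HTS in attached SH-SY5Y cells: 30 min compound exposure, then 90 min with acetylthiocholine and DTNB at 37 C; colour from thiocholine reports AChE activity.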

Chain of Acetylcholinesterase (Homo sapiens) (P22303 whole entry, looked up): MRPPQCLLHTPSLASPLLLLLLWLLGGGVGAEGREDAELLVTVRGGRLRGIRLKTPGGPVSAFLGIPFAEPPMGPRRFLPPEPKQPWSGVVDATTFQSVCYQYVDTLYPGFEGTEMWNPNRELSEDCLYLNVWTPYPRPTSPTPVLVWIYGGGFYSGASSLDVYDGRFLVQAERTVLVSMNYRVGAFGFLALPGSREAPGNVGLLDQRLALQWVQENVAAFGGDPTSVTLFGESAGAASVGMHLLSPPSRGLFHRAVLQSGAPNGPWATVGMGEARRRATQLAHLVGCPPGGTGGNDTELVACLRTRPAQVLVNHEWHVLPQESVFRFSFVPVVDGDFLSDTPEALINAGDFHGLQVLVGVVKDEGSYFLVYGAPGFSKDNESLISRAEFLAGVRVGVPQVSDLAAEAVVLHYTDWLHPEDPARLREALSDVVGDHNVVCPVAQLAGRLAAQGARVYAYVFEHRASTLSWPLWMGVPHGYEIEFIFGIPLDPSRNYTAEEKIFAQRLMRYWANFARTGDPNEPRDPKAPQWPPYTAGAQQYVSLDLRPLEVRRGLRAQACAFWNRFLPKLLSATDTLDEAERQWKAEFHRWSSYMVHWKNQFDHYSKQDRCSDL

Compound	Potency	activity, negative = inhibition
Oc1ccc(/C=C/c2cc(O)cc(O)c2)cc1	inactive	
CC(C)C[C@H](NC(=O)[C@H](CCc1ccccc1)NC(=O)CN1CCOCC1)C(=O)N[C@@H](Cc1ccccc1)C(=O)N[C@@H](CC(C)C)C(=O)[C@@]1(C)CO1	inactive	
CC(C)(C)OC(=O)c1cccc(N)c1	inactive	
Nc1ncnc2c1ncn2[C@@H]1O[C@H](COP(=O)(O)O)[C@@H](O)[C@H]1O	inactive	
C/C=C/C(=O)C1=C(C)CCCC1(C)C	inactive	
CCNC(=O)/C=C/c1cccc(Br)c1	inactive	
Cc1cc(C)cc(O)c1	inactive	
O=C(O)CCCCCCCC(=O)O	inactive	
O=S(=O)(O)c1ccc(O)cc1	inactive	
COc1ccc2[nH]cc(CCNC(C)=O)c2c1	inactive	
COc1c(Cl)ccc(Cl)c1C(=O)O	inactive	
COc1cc(S(=O)(=O)Nc2ccccc2)c(OC)cc1N	inactive	
N[C@H](C(=O)O)c1ccc(O)cc1		0% [at 23.6 µM] (inactive)
CCCCCCCCCCCCOCCO	inactive	
O=C(O)CNc1ccccc1	inactive	
CC(C)Oc1ccccc1O	inactive	
NS(=O)(=O)c1ccc(Cl)c(S(N)(=O)=O)c1	inactive	
COc1ccc(CCC(C)=O)cc1	inactive	
CC(=O)c1ccc(O)cc1	inactive	
CC(=O)N[C@H]1[C@H]([C@H](O)[C@H](O)CO)OC(C(=O)O)=C[C@@H]1N=C(N)N	inactive	
CC(C)Cc1ccccc1	inactive	
CC1(C)CCC[C@]2(C)[C@H]3CC(=O)O[C@]3(C)CC[C@@H]12	inactive	
c1ccc2[nH]ccc2c1	inactive	
